Experimental data taken from PubChem BioAssay (NCATS).
“And” between values parts separate entries of the source, which are not always exact repeats. Equal values may be shown once. Results filed as inconclusive are left out. The source made the active and inactive calls. Calls come from the whole dose curve; as a rule, active = well fitted curve in the direction sought with a large enough effect; inconclusive = small, poorly fitted or top-dose-only effect, or another doubt; inactive = no such curve, though single readings can be large; an effect the other way counts as inactive or inconclusive.

What was measured:
CRL-7250 = normal cell line; assay: Cytotoxic Profiling of Annotated Libraries Using Quantitative High-Throughput Screening (AID 1296008); conditions: Five cell lines viability, CellTiter-Glo ATP luminescence, 48-72 h; max response: hits give low values; note: nearly all actives have a fitted effect of over 60% in size; for max response: % is set by controls: 0 for no effect and ±100 for the full control effect
Summary of the method: (§1)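 Cells exposed to compounds for 48 or 72 hr at 37 degrees Celsius. Viability read as ATP-coupled luminescence with CellTiter-Glo after 10 min at room temperature.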

HEK293 = assay: as above; conditions: Five cell lines viability, CellTiter-Glo ATP luminescence, 48-72 h; max response: hits give low values
Summary of the method: as §1

HaCat [1] = assay: as above; conditions: Five cell lines viability, CellTiter-Glo ATP luminescence, 48-72 h; max response: hits give low values
Summary of the method: as §1

KB-3-1 = assay: as above; conditions: Five cell lines viability, CellTiter-Glo ATP luminescence, 48-72 h; max response: hits give low values
Summary of the method: as §1

NIH3T3 [2] = assay: as above; conditions: Five cell lines viability, CellTiter-Glo ATP luminescence, 48-72 h; max response: hits give low values
Summary of the method: as §1

HACAT [3] = assay: qHTS assay to identify novel small-molecules to repurpose for Merkel cell carcinoma treatment (AID 1296009); conditions: MCC and control cell lines, CellTiter-Glo viability, 72 h; at 44.8 µM (top of the series) unless noted; note: nearly all actives have a fitted effect of over 60% in size
Summary of the method: (§2)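 CellTiter-Glo luminescence after 72 hr compound exposure at 37 degree celsius gave cell viability. Libraries NPC and MIPE were run as 8- and 11-point dose responses; RLUs normalized to DMSO (negative) and no-cell (cytotoxicity) controls.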

HEK293T = assay: as above; conditions: MCC and control cell lines, CellTiter-Glo viability, 72 h; series mostly up to 44.8 µM
Summary of the method: as §2

C33A = assay: Primary qHTS to identify gynecologic anti-cancer compounds using libraries of approved drugs and bioactive compounds (AID 1345084); conditions: Gynecologic cancer cell panel viability, ATPlite luminescence, 48 h; series mostly up to 57.5 µM; note: % is set by controls: 0 for no effect and ±100 for the full control effect; nearly all actives have a fitted effect of over 55% in size
Summary of the method: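 Cytotoxicity screen measuring ATP content by luciferase luminescence. Each compound is applied at five concentrations for 48 h at 37 C with 5% CO2.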

NIH3T3 [4] = assay: qHTS assay to identify novel small-molecules to repurpose for Merkel cell carcinoma treatment (AID 1296009); conditions: MCC and control cell lines, CellTiter-Glo viability, 72 h; at 44.8 µM (top of the series) unless noted; note: nearly all actives have a fitted effect of over 60% in size
Summary of the method: as §2

O=C(O)c1cc(O[C@@H]2O[C@H](CO[C@@H]3OC[C@@H](O)[C@H](O)[C@H]3O)[C@@H](O)[C@H](O)[C@H]2O)c2ccccc2c1O
inactive: max response (CRL-7250) 3.92% | outcome (HEK293) | outcome (HaCat [1]) | outcome (KB-3-1) | max response (NIH3T3 [2]) -7.85% | outcome (HACAT [3]) inactive [at 17.4 µM] | Potency (HEK293T) | Potency (C33A)

OC[C@H]1O[C@@H](OCCc2ccc(O)cc2)[C@H](O)[C@@H](O)[C@@H]1O
inactive: max response (CRL-7250) 1.66% | max response (HEK293) -4.41% | outcome (HaCat [1]) | max response (KB-3-1) 7.2% and 9.78% | max response (NIH3T3 [2]) -4.78% | outcome (HACAT [3]) | Potency (C33A)

CC1(CO)CC[C@]2(C(=O)O[C@@H]3O[C@H](CO)[C@@H](O)[C@H](O)[C@H]3O)CC[C@]3(C)C(=CCC4[C@@]5(C)CC[C@H](O[C@@H]6O[C@H](C(=O)O)[C@@H](O)[C@H](O)[C@H]6O)C(C)(C)C5CC[C@]43C)C2C1 (some centres not stated)
inactive: max response (CRL-7250) -1.41% | outcome (HEK293) | max response (HaCat [1]) 1.75% | outcome (KB-3-1) | outcome (NIH3T3 [2]) | outcome (HEK293T) inactive [at 9.27 µM] | outcome (NIH3T3 [4]) inactive [at 9.27 µM] | activity change, negative = cytotoxicity (C33A) 12.6% [at 11.6 µM]

COc1cc(C)c(C(=O)O[C@H]2[C@@H](O)[C@H](n3ccc(=O)[nH]c3=O)O[C@@H]2CO)c(OC)c1
inactive: max response (CRL-7250) -3.82% | outcome (HEK293) | outcome (HaCat [1]) | max response (KB-3-1) -4.86% | max response (NIH3T3 [2]) -2.57% | outcome (HACAT [3]) inactive [at 17.4 µM] | Potency (HEK293T) | Potency (C33A)

O=S(=O)(Nc1ccc(C(O)(C(F)(F)F)C(F)(F)F)cc1)c1cccs1
inactive: max response (CRL-7250) 2.89% | outcome (HEK293) | max response (HaCat [1]) 2.6% | max response (KB-3-1) 6.97% | outcome (NIH3T3 [2]) | Potency (HEK293T) | outcome (NIH3T3 [4]) | Potency (C33A)

C[C@@H]1O[C@@H](O[C@H]2[C@H](OC(=O)C34CCC5(C)C(=CCC6C7(C)CC(O)C(O[C@@H]8O[C@H](C(=O)O)[C@@H](O)[C@H](O)[C@H]8O)C(C)(C(=O)O)C7CCC65C)C3CC(C)(C)CC4O)O[C@H](C)[C@@H](O)[C@@H]2O)[C@H](O)[C@@H](O[C@@H]2OC[C@](O)(CO)[C@H]2O[C@@H]2O[C@H](CO)[C@@H](O)[C@H](O)[C@H]2O)[C@H]1O (some centres not stated)
inactive: max response (CRL-7250) -4.39% | outcome (HEK293) | max response (HaCat [1]) -8.41% | outcome (KB-3-1) | outcome (NIH3T3 [2]) | outcome (HEK293T) inactive [at 9.27 µM] | outcome (NIH3T3 [4]) inactive [at 9.27 µM] | activity change, negative = cytotoxicity (C33A) -3.41% [at 6.55 µM]

OC1COC(OCC2OC(OCCc3ccccc3)C(O)C(O)C2O)C(O)C1O (configuration not stated)
inactive: outcome (CRL-7250) | outcome (HEK293) | max response (HaCat [1]) -7.45% | outcome (KB-3-1) | outcome (NIH3T3 [2]) | Potency (HEK293T) | outcome (NIH3T3 [4]) inactive [at 17.4 µM] | Potency (C33A)

C/C(=C\CCC(C(=O)O)C1CCC2(C)C3=C(CCC12C)C1(C)CCC(=O)C(C)(C)C1CC3)C(=O)O (configuration not stated)
inactive: max response (CRL-7250) -10.7% | outcome (HEK293) | max response (HaCat [1]) 0.998% | outcome (KB-3-1) | outcome (NIH3T3 [2]) | Potency (HEK293T) | outcome (NIH3T3 [4]) inactive [at 17.4 µM] | Potency (C33A)

CC(/C=C/C1(O)C(C)CC(O)CC1(C)C)OC1OC(CO)C(O)C(O)C1O (configuration not stated)
inactive: max response (CRL-7250) 1.42% | outcome (HEK293) | max response (HaCat [1]) -9.66% | outcome (KB-3-1) | outcome (NIH3T3 [2]) | Potency (HEK293T) | outcome (NIH3T3 [4]) | Potency (C33A)

CN1C(=O)N[C@@H](Cc2c[nH]c3c(Cl)cccc23)C1=O
inactive: max response (CRL-7250) -3.21% | outcome (HEK293) | max response (HaCat [1]) -0.267% | max response (KB-3-1) -1.43% | outcome (NIH3T3 [2]) | Potency (HEK293T) | outcome (NIH3T3 [4]) | Potency (C33A)

C=CCc1ccc(O[C@@H]2O[C@H](CO[C@@H]3O[C@H](CO)[C@@H](O)[C@H](O)[C@H]3O)[C@@H](O)[C@H](O)[C@H]2O)c(O)c1
inactive: max response (CRL-7250) -24.9% | outcome (HEK293) | max response (HaCat [1]) -10.9% | max response (KB-3-1) -2.46% | outcome (NIH3T3 [2]) | Potency (HEK293T) | outcome (NIH3T3 [4]) inactive [at 17.4 µM] | Potency (C33A)

C[C@@H](Nc1cc(NS(=O)(=O)N2CCC2)nc(SCc2cccc(F)c2F)n1)[C@@H](O)CO
inactive: max response (CRL-7250) 3.18% | outcome (HEK293) | max response (HaCat [1]) 1.29% | max response (KB-3-1) -2.77% | outcome (NIH3T3 [2]) | Potency (HEK293T) | outcome (NIH3T3 [4]) | Potency (C33A)

C=CC1(C)CC2=CCC3C(C)(C(=O)O)CCCC3(C)C2CC1OC(C)=O (configuration not stated)
inactive: outcome (CRL-7250) | outcome (HEK293) | max response (HaCat [1]) -6.85% | max response (KB-3-1) 0.0592% | outcome (NIH3T3 [2]) | Potency (HEK293T) | outcome (NIH3T3 [4]) | Potency (C33A)

CC(C)C1=CC2=CCC3[C@](C)(CCC[C@@]3(C)C(=O)O)C2CC1=O (some centres not stated)
inactive: outcome (CRL-7250) | outcome (HEK293) | max response (HaCat [1]) 1.19% | max response (KB-3-1) 8.65% | outcome (NIH3T3 [2]) | Potency (HEK293T) | outcome (NIH3T3 [4]) | Potency (C33A)

COC1C2=C(COC2=O)C2(C)CCCC(C)(CO)C2C1OC(=O)c1ccccc1 (configuration not stated)
inactive: outcome (CRL-7250) | outcome (HEK293) | max response (HaCat [1]) -2.64% | outcome (KB-3-1) | outcome (NIH3T3 [2]) | Potency (HEK293T) | outcome (NIH3T3 [4]) inactive [at 17.4 µM] | Potency (C33A)

COc1cc([C@@H]2Oc3c(OC)cc(CCCO)cc3[C@@H]2CO[C@@H]2O[C@H](CO)[C@@H](O)[C@H](O)[C@H]2O)ccc1O
inactive: outcome (CRL-7250) | outcome (HEK293) | max response (HaCat [1]) -11.2% | max response (KB-3-1) 9.39% | outcome (NIH3T3 [2]) | Potency (HEK293T) | outcome (NIH3T3 [4]) inactive [at 17.4 µM] | Potency (C33A)
